Compound activity from PubChem BioAssay.
This excerpt belongs to a sample that is enriched for hits.
Dicer inh – human Dicer pre-microRNA cleavage inhibition. Q9UPY3. z-score at 25 µM. hit rate 6% among 47,000. cat-ELCCA pre-miR-21 Dicer processing, chemiluminescence; hits give high values; in the data active = z-score above about 3, passing the limit was not always enough;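 note: plate controls were vehicle for no effect and no enzyme for full effect; higher signal means more uncleaved substrate so more Dicer inhibition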
Active calls of the source: *.

SMILES	Dicer inh
CC12CCC(=O)C=C1C=CC1C2CCC2(C)C1CC[C@]2(C)O (stereo partly specified)	-1.2
Cc1cccc(C)c1NC1=NC(C)(C)CS1	-4.6
CNc1ccc(Br)cc1C(=O)c1ccccc1Cl	-1.3
CSc1nc(OC(=O)N(C)C)cc(-c2ccccc2)n1	3.7*
O=C(NC(=S)Nc1cc(C(F)(F)F)cc(C(F)(F)F)c1)Oc1ccccc1	-1.1
Cc1cc(NC(=O)Oc2ccccc2)no1	0.81
C=CCc1cc(C)cc(-n2nc3ccccc3n2)c1O	1.1
Oc1ccc(Br)cc1CN1CCN(Cc2ccc(F)cc2)CC1	3.3*
COc1ccc(O)c(CN2CCN(Cc3ccc(Br)cc3)CC2)c1	5.1*
CN1CC[C@@]2(C)c3cc(O)ccc3N(C)[C@H]12	-0.2
CCc1ccccc1-n1c(=S)[nH]c2ccc(C)cc2c1=O	-0.18
C=CCc1c(C)nc(-c2ccc(F)c(Cl)c2)nc1OC(=O)N(C)C	-2.2
O=[N+]([O-])/C=C/c1ccc(Cl)cc1Cl	3.5*
O=[P@]1(N(CCCl)CCCl)NCCCO1	-0.61
COc1ccc(Oc2c(C)oc3cc(OC(=O)N(C)C)ccc3c2=O)cc1	0.84
O=[N+]([O-])/C=C/c1ccc(C(F)(F)F)cc1Cl	-0.06
Cc1ccc(NC2=NCCS2)cc1Cl	-1.1
O=C1CC2CCCC(C1)N2Cc1ccccc1	-0.39
CCC1=C[C@@H]2CN3CCc4c([nH]c5ccccc45)[C@@](C(=O)OC)(C2)[C@@H]13	-1.4
CSc1ccc(CN2CCN(Cc3cc(Br)ccc3O)CC2)cc1	6.1*
CC1CN=C(Nc2cccc(C(F)(F)F)c2)S1 (stereo unspecified)	0.02
Cc1ccccc1NC1=NCC(C)(C)S1	-0.96
Cc1cccc(NC(c2ccc(N(C)C)cc2)c2ccc3ccc(C)nc3c2O)n1 (stereo unspecified)	2
c1ccc(CCNCc2ccc3c(c2)OCO3)cc1	-0.43
CC(=O)OC1CCC2C3C=CC4=CC(=O)C=CC4(C)C3CCC12C (stereo unspecified)	-0.23
SMILES	Dicer inh
COc1ccc2oc3c(c2c1)NC(=O)CN=C3c1ccc(F)cc1	3.3*
COc1ccccc1CCNCc1ccc2c(c1)OCO2	3.3*
CNc1ccc(Br)cc1C(=O)c1ccc(Cl)cc1	-2.1
C=CCSc1nc2ccccc2c(=O)n1-c1cc(OC)c(Cl)cc1OC	-0.38
c1cc2c(cc1CCNCc1ccc3c(c1)OCO3)OCO2	2.5
C/C(=C\c1ccc([N+](=O)[O-])cc1)[N+](=O)[O-]	2.7
O=C(COc1ccc(Cl)cc1)OCc1csc2c1C1CCN2CC1	1.2
NNC(=O)c1ccc(O)cc1	3.7*
CCc1ccc(CNCCc2c[nH]c3ccccc23)cc1	-0.52
O=C1NC(=O)C(O)(c2c[nH]c3ccccc23)C(=O)N1	1.1
O=S(=O)(c1ccc(Cl)cc1Cl)N1CCCC1c1cccnc1 (stereo unspecified)	-0.7
COc1ccc(OC(=O)N(C)C)c(CN(C)C)c1	1.1
O=C(NNS(=O)(=O)c1ccc(C(F)(F)F)cc1)C1(O)CN2CCC1CC2 (stereo unspecified)	0.82
O=C1CN=C(c2ccccc2)c2oc3ccccc3c2N1	-1.2
Fc1cccc(CN2CCN(Cc3ccccc3F)CC2)c1	-0.3
Cc1ccc(-n2c(C)nc3ccccc3c2=O)cc1	-1.1
CN(C)C(=O)Oc1nnc(SCc2ccccc2)n1-c1cccc(Cl)c1	-0.56
CC(=O)N1N=C2C3CCN(CC3)C2C1c1cccc(F)c1 (stereo unspecified)	-0.66
COc1ccc(O)c(C(C)(C)C)c1	3.8*
CN(CCC#N)c1ccc(C=C2C(=O)NC(=S)NC2=O)cc1	-1.4
Clc1ccccc1CC1=NCCN1	1.1
CC(O)(CS(=O)(=O)c1ccc(F)cc1)C(=O)Nc1ccc(C#N)c(C(F)(F)F)c1 (stereo unspecified)	0.92
CN(C)C(=O)Oc1ccc(Br)cc1C(=O)Nc1ccc(F)cc1	4.4*
CN(C)C(=O)Oc1ccc2c(=O)c(Oc3ccccc3Br)c(C(F)(F)F)oc2c1	1.6
Cc1ccc(Cn2nc(C(=O)Nc3ccccc3)cc2C)cc1	-0.56
SMILES	Dicer inh
CCOc1ccccc1Oc1c(C)oc2cc(OC(=O)N(C)C)ccc2c1=O	1.3
Cc1c(CCN)c2cccc3c2n1CCC3	3.5*
CSc1ncccc1C1=N/C(=C\c2ccc(Cl)cc2)C(=O)O1	-0.36
O=c1c2ccccc2nc(/C=C/c2ccc(O)cc2)n1-c1ccc(O)cc1	1.7
c1ccc(CNCCc2c[nH]c3ccccc23)cc1	3.2*
O=C(NC1CN2CCC1CC2)c1cccc(Cl)c1 (stereo unspecified)	-0.41
Cc1nc(COc2ccc(/C(N)=N/OC(=O)N(C)C)cc2)cs1	-1.7
Cc1cc(C(C)(C)c2ccc(O)c(C)c2)ccc1O	1.3
CCNCC(O)c1ccc([N+](=O)[O-])cc1 (stereo unspecified)	0.31
O=C(NC(=S)Nc1ccccc1OC(F)(F)F)Oc1ccccc1	-4.5
NCCc1ccc(O)cc1	-1.2
CN1CCc2cc(O)cc3c2[C@H]1Cc1ccc(O)c(O)c1-3	-0.43
N#Cc1ccc(NC(=O)c2c(F)cccc2F)cc1C(F)(F)F	1.3
COc1ccccc1CN1CCN(Cc2cc(Br)ccc2O)CC1	8*
COc1ccccc1N1CCN(Cc2ccccc2F)CC1	-1.6
O=C(NC1CCCCC1)Oc1cc2oc(=O)sc2cc1Cl	4.1*
Cc1ccc(CN2CCN(C(C)C)CC2)cc1	2.9
Cc1ccc(S(=O)(=O)N2CCCCC2c2cccnc2)cc1 (stereo unspecified)	-0.61
CC1(C)CC(n2[nH]c(=O)c3c2NC(=O)CSC3c2ccc(Cl)cc2)CCO1 (stereo unspecified)	0.28
Cc1cc(OC(=O)N(C)C)nc(SCc2c(F)cccc2Cl)n1	0.04
COCCCn1c(OC(=O)N(C)C)c(C)c(C)nc1=S	-0.8
Cc1cccc(NC2=NCC(C)S2)c1 (stereo unspecified)	-0.23
Clc1cccc(CN2CCN(Cc3cccc(Br)c3)CC2)c1	1.3
c1coc(CNCCc2ccc3c(c2)OCO3)c1	7.7*
Cc1nc(Cc2c(Cl)cccc2Cl)nc(OC(=O)N(C)C)c1Cl	-0.81
SMILES	Dicer inh
CCOC(=O)C1=C(N)Oc2c(c(=O)oc3ccccc23)C1c1ccccc1 (stereo unspecified)	6.5
CC1(C)Cc2nc(N3CCCC3)c(C#N)cc2CS1	1.6
CC[C@H](C)[C@H]1O[C@]2(C=C[C@@H]1C)C[C@@H]1C[C@@H](C/C=C(\C)C(O[C@H]3C[C@H](OC)C(O[C@H]4C[C@H](OC)[C@@H](O)[C@H](C)O4)[C@H](C)O3)[C@@H](C)/C=C/C=C3\CO[C@@H]4[C@H](O)C(C)=C[C@@H](C(=O)O1)[C@]34O)O2 (stereo partly specified)	1.1
CC(C)CC(=O)NC1CCSC1=O (stereo unspecified)	12
CCCN1CCc2cc(O)cc3c2[C@H]1Cc1ccc(O)c(O)c1-3	4.5*
COc1ccc(-n2c(/C=C/c3ccc([N+](=O)[O-])o3)nc3ccccc3c2=O)cc1	0.32
COc1ccc(OC)c(C(O)C(C)N)c1 (stereo unspecified)	0.13
CCOC(=O)c1c(C)n(C2CC2)c2ccc(O)cc12	3.3*
CC1(C)CC(CCNCc2ccccc2F)(c2ccccc2)CCO1 (stereo unspecified)	2
Cc1[nH]nc2c1C1(CCN(C)CC1)C(C#N)=C(N)O2	-8.2
COc1ccc(Br)c(NC2=NCCS2)c1	-0.17
OCC12COC3c4ccccc4C(OC1)N32 (stereo unspecified)	5.6*
COc1ccc(OC)c(NC2=NCCS2)c1	3.1*
ON=C1CC2CCCC(C1)N2Cc1cccs1	-0.04
CCCCCCn1c(N)c(C(=O)OCC)c2nc3ccccc3nc21	-2.6
COc1cc2c(=O)n(-c3ccccc3)c(=S)[nH]c2c(OC)c1OC	-0.35
C=C1CC2(C)C(=CC1=O)CCC1C2CCC2(C)C1CC[C@]2(C)OC(C)=O (stereo partly specified)	-1.4
S=C1NC2=C(CCc3ccccc32)C(c2cccnc2)N1 (stereo unspecified)	-0.78
CC12CCC3(C=C1CCC1C2CCC2(C)C(O)CCC12)OCCO3 (stereo unspecified)	0.81
CCCCCOc1ccc(C2SCC(=O)Nc3c2c(=O)[nH]n3C(C)C)cc1 (stereo unspecified)	-0.28
